Source: PubChem
Hits are enriched below; roughly 8.8% of the tested compounds scored in any of these assays.
KB-V1 cytotox: kills drug-selected multidrug resistant KB-V1 cells. Potency, µM (titrated, usually from 46.1 µM), most hits filed as cytotoxic. KB-V1 MDR cells viability, CellTiter-Glo, 72 h. 3.4% of 400,000 active; also: potency is read from the fitted curve at half-maximal effect; nearly all actives have a fitted effect of over 60% in size
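KB-V1 cells (P-gp-expressing MDR subline of KB-3-1) in phenol-red-free DMEM with 10% FBS were exposed to library compounds over a concentration series for 72 h at 37 degrees C. Viability read by CellTiter-Glo luminescence; concentration-effect curves fitted after normalization.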
KB-3-1 cytotox: KB-3-1 parental cell cytotoxicity; AID 1347075; Potency, µM (highest dose often 46.1 µM), usual class: cytotoxic; KB-3-1 viability, CellTiter-Glo ATP luminescence, 72 h; 1.4% of 400,000 active; also: potency is read from the fitted curve at half-maximal effect; nearly all actives have a fitted effect of over 60% in size
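Cytotoxicity in the drug-sensitive parental line KB-3-1 was scored as loss of CellTiter-Glo luminescence following 72 h incubation with compound. Values come from curve fitting of normalized concentration-response data.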
HT1080-NT tox: kills 2HG-producing HT-1080-NT fibrosarcoma cells; HT-1080-NT fibrosarcoma viability, CellTiter-Glo ATP luminescence, 48 h; Potency, µM (titrated, usually from 46.1 µM), without a hit: at the highest dose activity, negative = less viability, hits mostly cytotoxic; 1.6% of 360,000 active;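 also: NT is the 2HG producing partner of a matched IDH1 knockdown line; potency is read from the fitted curve at half-maximal effect; 0% = DMSO-treated cells and -100% = media-only wells without cells; nearly all actives have a fitted effect of over 55% in size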
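HT-1080-NT fibrosarcoma cells (2HG-overproducing), 750 cells/well in RPMI with 5% FBS, dosed after 2 h and incubated 48 h at 37C. CellTiter-Glo luminescence normalized to DMSO and no-cell wells; concentration-response curves fitted and classed.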
IL1B secr inh: blocks inflammasome-driven IL-1 beta release | THP-1 LPS/ATP IL-1B secretion, AlphaLISA, 16 h; stronger effect = lower value | activity change, % at 57.5 µM | 4.7% of 360,000 active | AID 743279; in the data active = activity change below about -50%; inconclusive = mostly about -30% to -49%
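THP-1 cells pretreated 1 hr with compounds (up to 57.5 uM final), then stimulated with LPS (250 ng/mL final) plus ATP (1.25 mM final); secreted IL-1B measured by AlphaLISA after 16 hr, decreased signal indicating inhibition.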
HT1080 IDH1KD tx: toxicity to HT-1080 IDH1 knockdown cells (counter line) | HT-1080 IDH1 knockdown viability, ATP luminescence, 48 h | Potency, µM (top dose mostly 46.1 µM), for the others: at the highest dose activity, negative = toxicity, usual class: cytotoxic | 2% of 360,000 active;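 also: potency is read from the fitted curve at half-maximal effect; 0% = DMSO wells and -100% = cell-free medium wells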
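HT-1080-IDH1KD cells (IDH1 knocked down), 750/well in RPMI with 5% FBS, treated with compound 48 h at 37 degrees C. Viability by CellTiter-Glo luminescence, normalised to DMSO and no-cell wells; concentration-response curves classed.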
* marks the source's active call; other numbers are inactive results; i = inactive; ? = inconclusive; . = no result given; [ ] = remark or other dose. Unless noted, calls follow the shape of the dose curve; as a rule, active = well fitted curve in the direction sought with a large enough effect; inconclusive = small, poorly fitted or top-dose-only effect, or another doubt; inactive = no such curve, though single readings can be large; an effect the other way counts as inactive or inconclusive. Unless noted, % is scaled to controls: 0 for no effect and ±100 for the full control effect.

SMILES	KB-V1 cytotox	KB-3-1 cytotox	HT1080-NT tox	IL1B secr inh	HT1080 IDH1KD tx
COc1ccc(NC(=S)NC2CCCCCC2)c(OC)c1	18.4µM*	?	19.6%	-6.7	3.5%
COc1ccc(C2=NOC(C(=O)NCc3ccco3)C2)cc1 (configuration not stated)	7.31µM*	13µM*	7.08µM*	15.2	6.31µM*
Cc1ccc(C(=O)Oc2ccccc2N2C(=O)C3CCC(C)CC3C2=O)cc1 (configuration not stated)	i	i	10.9%	0.1	7.8%
c1ccc2c(c1)ncn2CCn1cnc2ccccc21	i	i	18.2%	-5.0	16.1%
NNC(=O)c1sccc1OCc1cccc(C(F)(F)F)c1	i	i	-6.1%	-3.3	-0.4%
c1ccc2c(c1)Nc1ccncc1S2	i	i	-28.1%	-94.1*	-19.3%
CC(=O)Oc1ccc(N(c2ccccc2)S(=O)(=O)c2ccc(C)cc2)cc1	14.6µM*	?	-8.7%	-4.7	-1.7%
O=C(C[n+]1cccc(CNC(=O)c2ccc(OC(F)F)cc2)c1)Nc1ccc(F)cc1	i	i	-2.6%	-16.2	2.6%
COC1OC(c2ccccc2)=C(c2ccc(C(N)=O)cc2)c2ccc(F)cc21 (configuration not stated)	?	i	-21.9%	5.1	-24.5%
Cc1[nH]n2c(=O)c3c(nc2c1-c1ccc(F)cc1)CCCC3	i	?	9.5%	8.1	-8.6%
FC(F)(F)c1cc(-c2cccs2)nc2nc(N3CCOCC3)sc12	?	i	2.1%	0.0	-0.4%
CCc1ccccc1NC(=O)CN(C)Cc1nc(N)nc(Nc2ccccc2C)n1	3.26µM*	i	4.0%	4.6	7.2%
Cc1cc(C)c2c(N)c(C(=O)C(C)(C)C)sc2n1	i	i	-0.7%	13.1	1.3%
COc1ccc(CCNC(=O)c2nc(-c3ccc(Cl)cc3)n3c2CCCCC3)c(OC)c1	i	i	.	.	.
CCOC(=O)C1(CC)NC(c2ccc(OC)cc2OC)C2C(=O)N(C)C(=O)C21 (configuration not stated)	i	i	11.9%	0.6	11.6%
Cc1oc(-c2ccccc2)cc1C(=O)Nc1cccc2ccccc12	?	?	-15.3%	-66.4*	-1.4%
CN(CC(=O)Nc1ccccc1Cl)CC(=O)N1CCc2ccccc21	i	i	-2.6%	-13.4	-7.0%
CCOC(=O)c1c(NC(=O)CSc2nc3ccccc3[nH]2)sc2c1CC(C)(C)NC2(C)C	i	?	-1.7%	-50.5*	4.6%
O=C(/C=C/c1ccc(O)c(O)c1)c1ccc(S(=O)(=O)N2CCCCCC2)cc1	i	i	-8.0%	-73.8*	-8.2%
O=C(N/N=C/c1ccccn1)c1cc(-c2ccncc2)nc2ccccc12	i	i	9.2%	-23.8	13.6%
O=C(O)CCCCN1C(=O)/C(=C\c2ccc(OCc3ccccc3)c(OCc3ccccc3)c2)SC1=S	i	i	-11.9%	-92.8*	-12.2%
CN(C)c1ccc(/C=C/c2ccncc2)cc1	i	?	-1.2%	-0.4	-0.9%
CCc1nc2c(OCc3ccc(C(F)(F)F)cc3)cccn2c1N(C=O)Cc1ccc(OC)cc1	?	?	?	-72.2*	?
CCOC(=O)c1cc(-c2ccc(C)cc2)n(CCCC(=O)Nc2cc(C)ccc2C)c1	i	i	.	.	.
COc1cccc(CN2CCNC(=O)C2CC(=O)N(C)CCC2CCOCC2)c1OC (configuration not stated)	?	i	-0.2%	0.0	-3.6%
SMILES	KB-V1 cytotox	KB-3-1 cytotox	HT1080-NT tox	IL1B secr inh	HT1080 IDH1KD tx
Cc1cc(Nc2cccc(F)c2)nc(-c2ccccc2O)n1	i	i	?	-60.7*	?
COc1ccc(-c2sc3ccc(N4CCOCC4)cc3c2C#CC2(O)CCCCC2)cc1	i	?	20.6µM*	105.1	?
O=C(Nc1cccnc1)C1CC(=O)N(c2ccc(F)cc2)C1 (configuration not stated)	i	i	13.6%	5.3	-1.7%
COc1ccc(NC(=O)/C=C/c2ccccc2)cn1	i	i	15.6%	-0.2	11.4%
CC(C)(C)OC(=O)N1CCC(c2nnc(SCc3ccccc3Cl)o2)CC1	9.2µM*	i	.	.	.
C=CCn1c(SCC(=O)Nc2ccccc2C)nc2sc(C)c(C)c2c1=O	?	i	-2.6%	5.5	-20.8%
Cc1ccc(NC(=O)CN(C)C(=O)COC(=O)c2ccc(Cl)cc2O)cc1	i	i	-0.1%[9.24 µM]	0.0	-3.6%
O=C(Nc1ccc2nc3n(c(=O)c2c1)CCCCC3)c1c(F)ccc([N+](=O)[O-])c1F	16.4µM*	2.31µM*	9.2µM*	-101.8*	14.6µM*
O=C(Nc1ccc(Cn2nnc3ccccc32)cc1)c1ccco1	16.4µM*	16.4µM*	?	27.4	?
COc1cc2c(C(=O)OCCN(C)C)c(CSc3ccccc3)n(C)c2cc1Br	?	i	13.7%	15.7	17.1%
NC1CCc2ccc([N+](=O)[O-])cc21 (configuration not stated)	i	i	.	.	.
Cc1ccc(OCCCCNC2CCCC(C)C2C)c(C)c1 (configuration not stated)	20.6µM*	23.1µM*	20.6µM*	-95.3*	?
Cc1ccc(OCC(=O)c2ccc(Cl)s2)c([N+](=O)[O-])n1	i	i	1.5%	-72.5*	5.0%
O=C(NCCNC(=O)c1cc(Cl)ccc1Cl)c1cnccn1	i	i	-5.5%	-14.8	12.4%
N#C/C(=C\c1ccc(Cl)c([N+](=O)[O-])c1)c1ccccn1	i	i	14.6µM*	-96.8*	10.3µM*
CCNC(=S)N(Cc1ccccc1)Cc1nc2ccccc2c(=O)[nH]1	20.6µM*	i	0.0%	8.7	-3.0%
COc1nc(C)ccc1-c1noc(-c2ccccn2)n1	11.6µM*	i	-29.7%	?	-16.9%
COc1ccc(N2CCN(c3ccnc4cc(Cl)ccc34)CC2)cc1	?	i	1.3%	-56.2*	7.7%
CCOc1ccccc1CNC(=O)C1CCCN(c2nnc(C)c3c(C)n(-c4ccccc4)nc23)C1 (configuration not stated)	?	?	20.6µM*	-8.4	18.4µM*
CCC1CCCCN1CCCNC(=O)c1cn(CC)c2ccc(S(=O)(=O)N3CCc4ccccc4C3)cc2c1=O (configuration not stated)	i	i	-0.2%	-98.9*	-5.8%
CC(=O)c1sc(Nc2cccc3ccccc23)nc1C	i	i	9.3%	6.0	-0.1%
O=[N+]([O-])c1ccc(-c2nnc(-c3ccccc3)c(NCCCO)n2)cc1	?	i	0.8%	-17.9	-7.3%
O=C(CN1CCN(Cc2ccc(F)cc2)C1=O)NCc1ccccc1	i	i	.	.	.
COc1ccc(C(=O)Nc2ccc3[nH]ccc3c2)cc1	16.4µM*	16.4µM*	18.4µM*	-16.4	20.6µM*
COc1ccc(N2C3=C(CC4=C2CC(C)(C)CC4=O)C(=O)CC(C)(C)C3)cc1	i	?	7.08µM*	-101.8*	?
